Reference: PubChem BioAssay AID623901 (Broad Institute, 2012)
Values joined by “and” are separate entries in the source; they are usually repeats but may differ in a detail not shown here. Equal values may be shown once. The whole screen tested about 340,000 compounds, of which about 470 (0.14%) were called active.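 The calls were made as follows: active = mean activation of 30% or more, with every replicate also reaching 30%; inconclusive = mean activation of 30% or more but some replicate falls short; inactive = the rest.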 This excerpt belongs to a sample that is enriched for actives.

Experiment: miR-122 suppressors via Renilla sensor increase, primary screen, cell-based, Huh7 psiCHECK-miR122, Renilla luciferase, single point (AID 623901);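 also: 0% = median of neutral control wells and 100% = median of positive control wells; higher luciferase signal means stronger suppression of miR-122 activity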
Settings: 48 h, at 12.5 µM, stronger effect = higher value
For COc1ccccc1-c1cnc2c(c1)C(=O)N([C@H](C)CO)C[C@@H](C)[C@@H](CN(C)CC1CCCC1)O2, the activation was 5.29% (inactive).
With CCC(=O)Nc1ccc2c(c1)OC[C@H](C)N(C(=O)c1ccncc1)C[C@H](C)[C@H](OC)CN(C)C2=O the activation was -2.72% (inactive).
For CCOC(=O)c1c(C)[nH]c(C)c1S(=O)(=O)NCCCc1ccco1, the activation was -128% (inactive).
For C[C@@H]1CN([C@H](C)CO)C(=O)c2cc(C#Cc3ccccn3)cnc2O[C@H]1CN(C)CC1CCOCC1, the activation was -7.38% (inactive).
For CCC(=O)N(C)C[C@H]1Oc2ncc(C#Cc3cccnc3)cc2C(=O)N([C@H](C)CO)C[C@H]1C, the activation was 6.77% (inactive).
In the case of COc1ccc(C(=O)Nc2ccccc2C(=O)N/N=C/c2ccccc2OC)cc1, the activation is reported as -115% (inactive).
In the case of CNC[C@@H]1Oc2cc(-c3ccccc3OC)ccc2S(=O)(=O)N([C@H](C)CO)C[C@H]1C, the activation is reported as -5.6% (inactive).
In the case of CO[C@H]1CN(C)C(=O)c2ccc(NC(=O)C3CCC3)cc2OC[C@@H](C)NC[C@H]1C, the activation is reported as 2.77% (inactive).
For CCC(=O)N(C)C[C@@H]1Oc2ncc(C#C[C@H](C)O)cc2C(=O)N([C@@H](C)CO)C[C@@H]1C, the activation was -1.06% (inactive).
For O=C(CNCCC1=CCCCC1)Nc1ccccc1N1CCCCCC1, the activation was 76.7% (active).
In the case of CC(C)C#Cc1ccc2c(c1)O[C@H](CN(C)Cc1ccccn1)[C@H](C)CN([C@H](C)CO)S2(=O)=O, the activation is reported as -14.1% (inactive).
In the case of C[C@@H]1CN([C@H](C)CO)C(=O)c2cc(-c3ccccc3F)cnc2O[C@H]1CN(C)C(=O)NC1CCCCC1, the activation is reported as -3.04% (inactive).
For CCCN(C)C[C@H]1Oc2ncc(-c3ccccc3OC)cc2C(=O)N([C@H](C)CO)C[C@@H]1C, the activation was 6.19% (inactive).
With CCCN(C)C[C@@H]1Oc2cc(C#CCc3ccccc3)ccc2S(=O)(=O)N([C@H](C)CO)C[C@@H]1C the activation was 7.02% (inactive).
With CCC(=O)N(C)C[C@@H]1Oc2cc(C#C[C@H](C)O)ccc2S(=O)(=O)N([C@H](C)CO)C[C@@H]1C the activation was 5.93% (inactive).
In the case of O=C(NC(Nc1nc2ccc([N+](=O)[O-])cc2s1)(C(F)(F)F)C(F)(F)F)c1ccccc1, the activation is reported as 45.7% (active).
In the case of C[C@H](CO)N1C[C@H](C)[C@@H](CN(C)C(=O)C2CC2)Oc2ncc(C#CC(C)(C)O)cc2C1=O, the activation is reported as 1.07% (inactive).
In the case of C[C@H]1CN([C@@H](C)CO)S(=O)(=O)c2ccc(C#Cc3ccccc3F)cc2O[C@@H]1CN(C)C(=O)c1ccc2c(c1)OCO2, the activation is reported as 48% (active).
In the case of CCC(=O)N(C)C[C@@H]1Oc2cc(C#Cc3cccnc3)ccc2S(=O)(=O)N([C@H](C)CO)C[C@@H]1C, the activation is reported as -5.93% (inactive).
With CSc1ccc(S(=O)(=O)NC2CCCCC2)cc1 the activation was -102% (inactive).
For C[C@@H]1CN([C@@H](C)CO)S(=O)(=O)c2ccc(-c3ccncc3)cc2O[C@@H]1CN(C)C(=O)Nc1ccc(F)cc1, the activation was -17.3% (inactive).
In the case of C[C@H]1CN([C@@H](C)CO)C(=O)c2cc(C3=CCCCC3)cnc2O[C@@H]1CN(C)C(=O)Cc1ccccc1, the activation is reported as -4.91% (inactive) and -1.39% (inactive).
For C[C@H](O)C#Cc1ccc2c(c1)O[C@H](CN(C)Cc1cccnc1)[C@@H](C)CN([C@H](C)CO)S2(=O)=O, the activation was -6.12% (inactive).
With C[C@@H]1CN([C@H](C)CO)C(=O)c2cc(C#CC3CCCC3)cnc2O[C@@H]1CN(C)C(=O)C1CCC1 the activation was -4.13% (inactive).
For O=C(NNC(=O)c1ccccc1O)c1ccccc1O, the activation was -530% (inactive).
In the case of C[C@H]1CN([C@@H](C)CO)C(=O)c2cc(-c3cccc(F)c3)cnc2O[C@@H]1CN(C)S(C)(=O)=O, the activation is reported as -3.18% (inactive).
For C[C@H](O)C#Cc1ccc2c(c1)O[C@@H](CN(C)Cc1cncnc1)[C@H](C)CN([C@H](C)CO)S2(=O)=O, the activation was 0.702% (inactive).
With CNC[C@@H]1Oc2cc(-c3ccccc3OC)ccc2S(=O)(=O)N([C@@H](C)CO)C[C@H]1C the activation was -2.47% (inactive).
With COc1ccccc1-c1ccc2c(c1)O[C@@H](CN(C)C(=O)Nc1ccccc1)[C@H](C)CN([C@@H](C)CO)S2(=O)=O the activation was -1.07% (inactive).
In the case of COCC#Cc1cnc2c(c1)C(=O)N([C@@H](C)CO)C[C@@H](C)[C@@H](CN(C)S(=O)(=O)c1cccc(OC)c1)O2, the activation is reported as -3.48% (inactive).
With C[C@@H]1CN([C@H](C)CO)C(=O)c2cc(-c3ccc(F)cc3)cnc2O[C@@H]1CN(C)Cc1ccc(C(=O)O)cc1 the activation was -8.09% (inactive).
For CC(C)C#Cc1ccc2c(c1)O[C@@H](CN(C)C(=O)CN(C)C)[C@@H](C)CN([C@H](C)CO)S2(=O)=O, the activation was 1.71% (inactive).
In the case of COc1ccc(-c2cc(NC(C)=O)c3ncc(-c4cc(OC)c(OC)c(OC)c4)n3c2)cn1, the activation is reported as -107% (inactive).
In the case of C[C@@H]1CN([C@@H](C)CO)S(=O)(=O)c2ccc(C#Cc3ccc(F)cc3)cc2O[C@H]1CN(C)S(C)(=O)=O, the activation is reported as 0.672% (inactive).
For Cc1ccc(C(=O)Nc2ccccc2-c2ccccc2)cc1S(=O)(=O)Nc1ccccc1, the activation was -94% (inactive).
For COCC(=O)Nc1ccc2c(c1)OC[C@H](C)NC[C@H](C)[C@H](OC)CN(C)C2=O, the activation was -0.878% (inactive).
For C[C@H](O)C#Cc1ccc2c(c1)O[C@@H](CN(C)Cc1cccnc1)[C@H](C)CN([C@H](C)CO)S2(=O)=O, the activation was 0.774% (inactive).
For CCCC#Cc1ccc2c(c1)O[C@@H](CN(C)C(=O)c1cccnc1)[C@H](C)CN([C@H](C)CO)S2(=O)=O, the activation was -14.9% (inactive).
In the case of CC(C)NC(=O)N(C)C[C@@H]1Oc2ncc(C3=CCCCC3)cc2C(=O)N([C@H](C)CO)C[C@@H]1C, the activation is reported as 5.61% (inactive).
With Cc1ccc(S(=O)(=O)NC2CCCCCC2)cc1 the activation was -106% (inactive).
For C[C@@H]1CN([C@@H](C)CO)C(=O)c2cc(-c3cncnc3)cnc2O[C@@H]1CN(C)Cc1ccncc1, the activation was -14.3% (inactive).
With CNC[C@H]1Oc2cc(-c3ccc(OC)cc3)ccc2S(=O)(=O)N([C@H](C)CO)C[C@@H]1C the activation was -1.22% (inactive).
For COc1ccc(C#Cc2cnc3c(c2)C(=O)N([C@H](C)CO)C[C@H](C)[C@H](CN(C)S(=O)(=O)c2ccc(F)cc2)O3)cc1OC, the activation was 8.05% (inactive).
In the case of C[C@H](CO)N1C[C@H](C)[C@@H](CN(C)S(=O)(=O)c2ccccc2)Oc2ncc(C#Cc3ccccc3F)cc2C1=O, the activation is reported as 1.81% (inactive).
With COc1ccc(CN(C)C[C@@H]2Oc3ccc(NS(=O)(=O)c4ccc(OC)cc4)cc3C(=O)N([C@H](C)CO)C[C@H]2C)cc1 the activation was -2.32% (inactive).
For CCC(=O)N1C[C@@H](C)[C@@H](OC)CN(C)C(=O)c2ccc(NC(=O)C3CCCCC3)cc2OC[C@@H]1C, the activation was 0.432% (inactive).
For Cc1ccc(-c2ccc3c(c2)O[C@@H](CN(C)C(=O)NC(C)C)[C@@H](C)CN([C@H](C)CO)S3(=O)=O)cc1, the activation was -3.11% (inactive).
For C[C@H]1CN([C@@H](C)CO)C(=O)c2cc(-c3ccccc3F)cnc2O[C@@H]1CN(C)C(=O)C1CCCCC1, the activation was 4.49% (inactive).
In the case of C[C@@H](O)C#Cc1ccc2c(c1)O[C@@H](CN(C)C)[C@@H](C)CN([C@@H](C)CO)S2(=O)=O, the activation is reported as -3.26% (inactive).
For Cn1c(NC(=O)c2ccco2)c(-c2ccccc2Cl)c(=O)c2ccccc21, the activation was 66.3% (active).
In the case of COCC(=O)N(C)C[C@@H]1Oc2ncc(C#Cc3ccccc3OC)cc2C(=O)N([C@@H](C)CO)C[C@H]1C, the activation is reported as 5.1% (inactive).
With O=C(/C=C(O)/C=C/c1ccc(O)cc1)/C=C/c1ccc(O)cc1 the activation was -140% (inactive).
With Cc1ccc(OCC(=O)Nc2cccc3c2CCCC3)cc1C the activation was -94.9% (inactive).
In the case of CCC(=O)N(C)C[C@@H]1Oc2cc(C#C[C@H](C)O)ccc2S(=O)(=O)N([C@@H](C)CO)C[C@H]1C, the activation is reported as -2.5% (inactive).
In the case of COCC#Cc1cnc2c(c1)C(=O)N([C@H](C)CO)C[C@H](C)[C@H](CN(C)C(=O)Nc1ccccc1OC)O2, the activation is reported as 0.317% (inactive).
For CCC(=O)N(C)C[C@@H]1Oc2ncc(C#CCC3CCCC3)cc2C(=O)N([C@@H](C)CO)C[C@H]1C, the activation was 7.03% (inactive).
For C[C@@H]1CN([C@H](C)CO)C(=O)c2cc(C#CC3(O)CCCC3)cnc2O[C@H]1CN(C)Cc1ccncc1, the activation was -9.22% (inactive).
For CO[C@H]1CN(C)C(=O)c2ccc(NC(=O)Nc3ccc(F)cc3)cc2OC[C@@H](C)NC[C@H]1C, the activation was -0.877% (inactive).
With Cc1ccccc1-c1cnc2c(c1)C(=O)N([C@H](C)CO)C[C@H](C)[C@@H](CN(C)C(=O)c1ccccc1)O2 the activation was 2.61% (inactive).
In the case of C[C@@H]1CN([C@H](C)CO)S(=O)(=O)c2ccc(C#CCC3CCCC3)cc2O[C@H]1CN(C)C(=O)CC1CC1, the activation is reported as -0.08% (inactive).
For COc1ccc(C)cc1S(=O)(=O)Nc1cc2c3c(c1)CCC(=O)N3CCC2, the activation was -150% (inactive).
For C[C@@H]1CN([C@H](C)CO)C(=O)c2cc(C#CCN(C)C)cnc2O[C@H]1CN(C)C(=O)Cc1ccncc1, the activation was 2.45% (inactive).
For Cc1c(-c2ccccc2)cn2c1-c1ccc(C)n1CC2, the activation was -248% (inactive).
For C[C@H]1CN([C@@H](C)CO)S(=O)(=O)c2ccc(C#CCN(C)C)cc2O[C@H]1CN(C)C(=O)CN(C)C, the activation was 8.35% (inactive).
In the case of COCC#Cc1ccc2c(c1)O[C@H](CN(C)C(=O)C1CCOCC1)[C@@H](C)CN([C@@H](C)CO)S2(=O)=O, the activation is reported as -2.66% (inactive).
With COc1ccc(CNS(=O)(=O)c2cc(-c3cc(C)no3)ccc2C(C)C)cc1 the activation was -200% (inactive).
In the case of O=C(CN1CCOCC1)Nc1cc(Cl)ccc1Cl, the activation is reported as -101% (inactive).
With C[C@H]1CN([C@@H](C)CO)C(=O)c2cc(Br)cnc2O[C@H]1CN(C)Cc1cccc(F)c1 the activation was -14.9% (inactive).
In the case of C[C@@H]1CN([C@H](C)CO)C(=O)c2cccc(NS(=O)(=O)c3cn(C)cn3)c2O[C@H]1CN(C)CC1CC1, the activation is reported as -0.457% (inactive).
